Assay outcomes from PubChem.
An excerpt weighted towards active compounds, which were near 3.5% of everything screened.
FBW7 activator: FBW7 E3 ligase activators, primary screen, biochemical, AlphaScreen, human; F-box/WD repeat-containing protein 7 (Homo sapiens), Q969H0; AlphaScreen FBW7–phospho-cyclin E peptide binding, activator screen; normalized activity (activation), % at 26.1 µM; hit rate 0.13% among 650,000; AID 1259310, 2017; in the data active = normalized activity above about 1.9%;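 also: purified mutant Fbw7 with reduced substrate affinity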
TEAD-YAP block: TEAD-YAP interaction inhibition, primary screen, TEAD-YAP interaction inhibitor project, luminescence, HEK-TIYL cells; TEAD-Gal4/YAP UAS-luciferase luminescence; inhibition, % at 9.12 µM; hit rate 1.4% among 640,000; in the data active = inhibition above about 32%;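 also: 0% = median of test compound wells and 100% = reference inhibitor wells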
MITF inh: MITF inhibitors, primary screen, biochemical, AlphaScreen, human. Microphthalmia-associated transcription factor (Homo sapiens), O75030. AlphaScreen MITF homodimerization, bead proximity signal. inhibition, % at 2.6 µM. hit rate 0.91% among 650,000. AID 1259374, 2018; in the data active = inhibition above about 50%;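 also: 0% = vehicle wells with protein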
GPR151 ag: activators of human GPR151, primary screen, cell-based, PathHunter beta-arrestin, luminescence; G-protein coupled receptor 151 (Homo sapiens), Q8TDV0; PathHunter beta-arrestin GPR151 cells; activation, % at 11.2 µM; hit rate 1% among 650,000; AID 1508602, 2020; in the data active = activation above about 4.9%;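 also: 0% = median of compound wells and 100% = cells with positive control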
Target sequence (Q8TDV0 whole entry, looked up): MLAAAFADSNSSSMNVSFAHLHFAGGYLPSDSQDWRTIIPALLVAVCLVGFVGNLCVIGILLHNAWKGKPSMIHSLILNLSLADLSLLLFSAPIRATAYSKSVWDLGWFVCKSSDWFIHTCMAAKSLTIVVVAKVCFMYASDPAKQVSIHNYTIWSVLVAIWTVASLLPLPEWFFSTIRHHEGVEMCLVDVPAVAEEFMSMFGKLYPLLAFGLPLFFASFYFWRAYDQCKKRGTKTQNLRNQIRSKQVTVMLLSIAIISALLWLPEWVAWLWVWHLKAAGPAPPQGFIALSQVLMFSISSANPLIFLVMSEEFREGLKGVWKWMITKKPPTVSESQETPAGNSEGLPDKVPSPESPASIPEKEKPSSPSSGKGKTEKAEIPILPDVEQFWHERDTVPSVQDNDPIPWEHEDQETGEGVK
Active calls of the source: *.

SMILES | FBW7 activator | TEAD-YAP block | MITF inh | GPR151 ag
CCOc1ccc(CN2CCC(C(=O)NC(C)(C)C)CC2)cc1 | 0 | 1 | 19 | 1
CCOC(=O)N1CCN(Cc2cccc(C)c2)CC1 | 0 | 5 | 15 | 0
O=C(Nc1cc(Cl)cc(Cl)c1)c1cc(S(=O)(=O)NCc2ccco2)ccc1F | 0 | 12 | 10 | 1
COc1cc(NS(=O)(=O)c2ccc(OC)c(C)c2C)c(OC)cc1Cl | 0 | 54* | 5 | -1
S=c1nc2ccc(Br)cc2c2[nH]c3ccccc3n12 | 0 | -5 | 2 | 0
O=C(/C=C/Nc1ccc(F)cc1Br)c1ccccc1 | 0 | 86* | 6 | -4
Nc1cccc(-c2nc(NCCCN3CCCC3=O)c3ncn(-c4ccccc4)c3n2)c1 | 0 | 59* | 5 | 0
Nc1cccc(-c2cnc3c(Nc4ccc(Cl)cc4)nccn23)c1 | 0 | 65* | 7 | -1
N/C(=N\OC(=O)c1cccc2ccccc12)c1ccc(Cl)cc1 | 2.1* | -8 | 13 | 1
COc1cccc(/C=N/NC(=O)c2cccnc2)c1O | 0 | 23 | 71* | 0
O=C(O)C1Nc2ccc([N+](=O)[O-])cc2C2C=CCC12 (stereo not drawn) | 0 | 2 | 85* | -1
COc1ccc(C(=O)NC(=S)Nc2ccc(S(N)(=O)=O)cc2)cc1[N+](=O)[O-] | 0 | 2 | 1 | 0
CCN(CC)C(=O)C1CCCN(Cc2cccc(C)c2)C1 (stereo not drawn) | 0 | 0 | 24 | 0
CN1C(=O)C(C)(C)COc2cc(NC(=O)Nc3ccc4c(c3)OCO4)ccc21 | 0 | -55 | 8 | -1
Nc1cccc(-c2cccc(C(=O)Nc3ccc(N4CCOCC4)cc3)n2)c1 | 0 | -12 | -12 | 1
COC(=O)c1cc(Nc2ccc(C)cc2)c2cccc(F)c2n1 | 0 | 21 | 0 | 2
COc1ccccc1Nc1c(-c2ccc(C)c(C)c2)c(=O)c1=O | 1 | -10 | 16 | 0
O=C(CSc1nc2[nH]ncc2c(=O)n1-c1ccccc1)Nc1ccc(F)c(F)c1 | 0 | 61* | 1 | 0
Cc1cccc(NC(c2cccc(Cl)c2)c2ccc3cccnc3c2O)n1 (stereo not drawn) | 0 | 48* | 4 | -1
CN1C(=O)C(=C/C=C/c2ccco2)C(=O)N(C)C1=S | 0 | 2 | 77* | -1
Cc1csc(NC(=O)CSc2nnc(-c3cccnc3)n2-c2ccccc2C)n1 | 0 | 62* | -2 | 1
O=[N+]([O-])c1ccc(O)c(/C=N/Nc2ncccc2[N+](=O)[O-])c1 | 0 | -3 | 5 | 0
CC(C)n1cnc2c(NCc3nc4ccccc4[nH]3)nc(-c3ccc(C(N)=O)cc3)nc21 | 0 | 77* | 5 | -1
CCCNC(=O)c1cc(-c2cccc(O)c2)on1 | 0 | 53* | 11 | -1
CCOC(=O)c1ccc(NC(c2ccc(O)cc2O)P(=O)(OCC)OCC)cc1 (stereo not drawn) | 1 | -7 | 52* | -1
SMILES | FBW7 activator | TEAD-YAP block | MITF inh | GPR151 ag
COc1cccc(CNC(=O)c2cc3ccc(-c4ccncc4)cc3[nH]2)c1 | 0 | -3 | 12 | -2
COc1cccc(/C=N/NC(=O)CC(=O)NC(C)C)c1O | 0 | 9 | 17 | 1
c1cc(-c2ccc3cnc(Nc4ccc(-n5cnc(N6CCOCC6)n5)cc4)nc3c2)cs1 | 0 | -6 | 22 | 0
CC(C)Oc1ccc2ccccc2c1/C=C/[N+](=O)[O-] | 0 | 36* | -9 | 0
Fc1cc(-c2ccnc(Nc3ccc(-n4cnc(N5CCOCC5)n4)cc3)n2)cc(N2CCOCC2)c1 | 0 | 57* | -14 | -1
CN(C)c1ccc(-c2ccc(OC3CCN(CCc4ccccn4)CC3)cc2)cn1 | 0 | 53* | 10 | 1
Cc1ccc(C(=O)Nc2ccc3oc(-c4cccc(F)c4)nc3c2)cc1[N+](=O)[O-] | 0 | 15 | -17 | 0
CCn1c2c(n[n+]1[O-])C(=O)c1ccccc1C2=O | 0 | 101* | 0 | -5
COc1ccc(C(=O)/C=C/Nc2ccc(F)cc2F)cc1 | 1 | -33 | 17 | -1
CC(=O)c1cccc(NC(=O)COc2ccc(C)cc2Br)c1 | 0 | -41 | 5 | -1
CCn1c(SCC(=O)N2CCN(c3ccccc3)CC2)nnc1-c1ccccc1O | 0 | 34* | 9 | 3
CC(C)CNS(=O)(=O)c1ccc(CCC(=O)N2CCN(c3ccc(F)cc3)CC2)cc1 | 0 | 40* | 1 | 0
Oc1c(CN2CCOCC2)ccc2cccnc12 | -1 | 16 | 95* | 1
COc1cc(NC(=O)c2cnc(N3CCN(c4ccccn4)CC3)c3ccccc23)cc(OC)c1OC | 0 | 78* | 6 | 1
C/C=C/COC(=O)C1=C(C)NC(=O)NC1c1ccc(Cl)cc1Cl (stereo not drawn) | 0 | 64* | 5 | 0
CCOc1ccc(-c2[nH]nc3c2C(c2ccc(OCC)c(OCC)c2)C(C#N)=C(N)O3)c(OCC)c1 (stereo not drawn) | 0 | 9 | 11 | -2
CCCN1C(=O)c2ccc(C(=O)Nc3ccc(C(=O)O)cc3)cc2C1=O | 0 | 53* | 18 | -1
Cn1cc(-c2ccc3cnc(Nc4ccc(-n5cnc(N6CCCC(O)C6)n5)cc4)nc3c2)cn1 (stereo not drawn) | 0 | 90* | 2 | -3
CCOc1ccc(N/C=C/C(=O)c2cccs2)cc1 | 1 | 37* | 17 | 0
Fc1ccc(-c2nsc3c(N4CCOCC4)ncnc23)cc1 | 0 | 68* | -1 | 0
Oc1c(C(Nc2ccccn2)c2ccc(C(F)(F)F)cc2)ccc2cccnc12 (stereo not drawn) | -2 | 46* | 3 | -2
CNC(=O)/C(C#N)=C\c1cc(C)n(-c2ccc(N3CCOCC3)cc2)c1C | 0 | 32 | 12 | -1
COc1ccc(OCC(=O)N2CCc3ccccc32)c([N+](=O)[O-])c1 | 0 | -14 | 10 | -2
COc1cccc(C=O)c1OC(=O)c1cccc(Cl)c1 | 12* | -18 | 13 | -1
O=C(c1cc(-c2cccnc2)nc2ccc(Cl)cc12)N1CCN(c2ncccn2)CC1 | 0 | 11 | 9 | 0
SMILES | FBW7 activator | TEAD-YAP block | MITF inh | GPR151 ag
Cc1nc(SCC(=O)N(C(C)C)C(C)C)c2c(C)c(C)sc2n1 | 0 | 51* | -4 | 1
COc1cc(COc2ccc3ccc(=O)oc3c2)cc(OC)c1OC | 0 | 4 | 0 | -1
Cc1cc(N2CCN(CCOc3ccc(Cl)cc3)CC2)n2c(nc3ccccc32)c1C#N | 0 | 9 | 2 | 1
COCCCNC(=O)/C(C#N)=C/c1cc(C)n(-c2ccc(C)cc2)c1C | 0 | 5 | 10 | 0
COc1ccc(-n2ccnc(SCC(=O)Nc3ccc(Cl)cc3)c2=O)cc1 | 0 | 0 | 0 | 1
COc1cc(/C=N/NC(=O)c2ccco2)ccc1OCc1ccc([N+](=O)[O-])cc1 | 1 | -71 | 31 | -1
